High-throughput results (PubChem)
Most compounds without a hit are left out; they make up all but 6.5% or so of the library.
VACV mCherry inh: vaccinia inhibition (mCherry reporter); Vaccinia virus mCherry reporter infection, fluorescence; Potency, µM (doses to about 36.5 µM), inactives show at the highest dose activity change, negative = inhibition, actives largely listed as inhibitors; 310,000 tested, 0.63% active; AID 720579; calls by dose curve; tested in A549 cells; further: potency means the concentration at half of the fitted maximal effect; nearly all actives have a fitted effect of over 35% in size
HCMV inh: blocks human cytomegalovirus replication; HFF cells, HCMV-luciferase reporter, 72 h; hits give low values; 410,000 tested, 4.5% active; AID 1259415; activity change, negative = inhibition, % at 57.5 µM; in the data active means activity change below about -60%; inconclusive means no clear call, values can overlap the other calls; inactive means above about -39%
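Two compound doses tested in HFFs infected with HCMV-luciferase, MOI 1 PFU/cell, 72 h at 37C. Lysate luminescence read with OneGlo; data normalized against buffer-only and 10uM Salinomycin inhibitor controls.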
LASV entry inh: Lassa virus entry inhibition; 300,000 tested, 1.2% active; Lassa virus pseudotype entry inhibition, cell reporter; AID 540256; Potency, µM (series often up to 37.9 µM), for inactives: at the highest dose activity change, negative = inhibition, actives largely listed as inhibitors; calls by dose curve; tested in HEK293 cells; further: potency means the concentration at half of the fitted maximal effect; nearly all actives have a fitted effect of over 50% in size
Marburg entry inh: blocks Marburg virus binding to or entry into cells | Marburg virus pseudotyped entry inhibition, cell reporter | Potency, µM (doses to about 37.8 µM), inactives show at the highest dose activity change, negative = inhibition, usual class: inhibitors | 300,000 tested, 1.8% active | AID 540276; calls by dose curve; tested in HEK293 cells; further: potency means the concentration at half of the fitted maximal effect
VACV Venus inh: inhibitors of vaccinia virus (Venus reporter); Vaccinia virus Venus reporter expression, fluorescence; Potency, µM (titrated, usually from 36.5 µM), for inactives: at the highest dose activity change, negative = inhibition, usual class: inhibitors; 330,000 tested, 0.46% active; AID 720580; calls by dose curve; tested in A549 cells; further: potency means the concentration at half of the fitted maximal effect; nearly all actives have a fitted effect of over 30% in size
FMDV antiviral: blocks foot and mouth disease virus | FMDV antiviral cell-based qHTS | Potency, µM (highest dose often 57.9 µM), inactives show at the top dose activity change, negative = inhibition, usual class: inhibitors | 410,000 tested, 1.2% active; calls by dose curve; tested in HEK293T cells; further: read-out not given here; potency means the concentration at half of the fitted maximal effect; nearly all actives have a fitted effect of over 45% in size
The depositor's hits bear a star; i = inactive; ? = inconclusive; nt = no result shown; + = active, no number; [ ] = dose if it differs, or a comment. On the % scale 0 is the no-effect control and ±100 the full control effect.

SMILES	VACV mCherry inh	HCMV inh	LASV entry inh	Marburg entry inh	VACV Venus inh	FMDV antiviral
COc1ccc(OC)c(N(CC(=O)Nc2cccnc2)S(=O)(=O)c2ccc(C)cc2)c1	?	3	?	?	-29%	nt
O=C(CSc1ncccn1)NCC1Cc2cccc(-c3ncccn3)c2O1 (stereo unspecified)	-14%	nt	nt	nt	-7%	6%
CCCCOc1ccc(C(=O)Nc2ccncc2)cc1	nt	-76*	?	?	?	?
COc1ccc(CNc2ncnc3cc(Cl)ccc23)cc1OC	-15%	-70*	?	?	-25%	?
CN(CC(=O)Nc1cccc(S(=O)(=O)N2CCOCC2)c1)CC(=O)Nc1ccc(Cl)c(C(F)(F)F)c1	-30%	-75*	?	?	?	?
CCCCCCCOC(=O)C[N+](C)(C)CCOC1CC2CCC1(C)C2(C)C (stereo unspecified)	i	-73*	?	11µM*	?	35µM*
O=c1c(Cl)c(NCc2ccccc2)cnn1C12CC3CC(CC(C3)C1)C2	-22%	-61*	?	?	-23%	38%
CCC(C(=O)Nc1ccc2c(c1)OCCO2)n1c(=O)[nH]c2ccccc2c1=O (stereo unspecified)	-12%	-73*	22%[46.1 µM]	15%[46.1 µM]	-19%	-2%
COc1cccc(/C=C(\C#N)c2nc3ccc(C)cc3[nH]2)c1OCC(=O)O	nt	28	nt	nt	nt	-1%
COc1cc(Nc2nccc(Nc3ccc4c(C)[nH]nc4c3)n2)cc(OC)c1OC	nt	nt	25µM*	nt	nt	nt
O=C(c1ccccc1Br)N(Cc1ccccc1)c1ccccc1	-18%	-62*	?	?	-8%	-30%
CC(C)OC(=O)c1cc(NC(=S)Nc2ccc([N+](=O)[O-])cc2)cc(C(=O)OC(C)C)c1	-8%	-86*	?	14µM*	-17%	?
CCC(C)Sc1cccc(-c2nc3cnccn3c2NC2CCCCC2)c1 (stereo unspecified)	?	40	nt	nt	?	-6%
C=CCn1c(SCC(=O)c2cccs2)nc2sc(C)cc2c1=O	-29%	-35	?	-27%[46.1 µM]	-22%	32µM*
COc1ccccc1CN(Cc1nc2ccccc2c(=O)[nH]1)S(=O)(=O)c1ccc(C)cc1	-27%	-99*	2%	8%	-7%	nt
CCN(CC)CCNC(=O)C1=C(OC)CC(N)=C(Cl)C1	nt	nt	nt	14%	nt	nt
CC(O)[C@H]1CN=C(N)N1CCc1cc(C(F)(F)F)cc(C(F)(F)F)c1 (stereo partly specified)	-20%	-5	nt	nt	-2%	-2%
O=C(NCCCN1CCOCC1)C(=O)N/N=C/c1c(Cl)cccc1Cl	-4%	-39	2%	-13%[46.1 µM]	8%	20%
CN1/C(=C\C(=O)c2cccnc2)C(C)(C)c2ccccc21	-4%	-2	0%	7%	-17%	18%
COc1ccc2c(c1OC)C(=O)N1c3ccccc3C(=O)N(Cc3ccco3)C21 (stereo unspecified)	-1%	nt	nt	nt	-8%	nt
CCN(CC)CCNC(=O)C1CCN(c2cc(C)nc3c(-c4ccc(Cl)cc4)c(C)nn23)CC1	-10%	10	?	?	-8%	2%
O=C(Oc1c(-c2ccccc2)c(=O)n2c3c(cccc13)CC2)c1ccccc1	-29%	16	-27%[46.1 µM]	?	-26%	-17%
Cc1c(/C(O)=C2/C(=O)C(=O)N(CCN3CCOCC3)C2c2ccccn2)cnn1-c1ccccc1 (stereo unspecified)	-9%	-78*	?	?	1%	1.4µM*
c1ccc(CN2CCN(c3nc(NCc4ccco4)c4ccccc4n3)CC2)cc1	?	-34	13µM*	?	?	32µM*
CC(C)(C)c1ccc(C(=O)NCc2ccc(Cl)cc2)cc1	-12%	-16	-18%	0%	?	nt
O=C(/C=C/c1ccccc1)Nc1cccc(C(=O)O)c1	-11%	49	nt	nt	-6%	10µM*
Cc1cccc(-n2ccnc2SCC(=O)Nc2cccc3ccccc23)c1	-4%	-23	4%[46.1 µM]	nt	-4%	0%
CC(C)(C)OC(=O)N1CCC(c2c(C(=O)NCc3ccc(F)cc3)cnn2-c2ccc(F)cc2)CC1	-20%	7	?	nt	-26%	-19%
